Only a selection was taken, and the strongest signals are over-represented in it overall.
Test system: Neu5Ac(a2-6)Gal
Assay: glycan array binding signal (z-score within array); higher = stronger binding
Settings: glycan notation: IUPAC condensed, linker removed
Procedure, shortened: (§1)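 Glycan array data were curated from 3228 arrays in the Consortium for Functional Glycomics database and kept only where the protein sequence was available. Glycan names were converted to IUPAC-condensed notation, and columns mapping to the same glycan were averaged. The binding signal is a within-array Z-score, averaged across arrays of the same protein sequence at different concentrations or buffers and across linkers. Negative Z-scores can be read as non-binding.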

CHI3L1 (Homo sapiens), P36222, sequence (P36222 whole entry): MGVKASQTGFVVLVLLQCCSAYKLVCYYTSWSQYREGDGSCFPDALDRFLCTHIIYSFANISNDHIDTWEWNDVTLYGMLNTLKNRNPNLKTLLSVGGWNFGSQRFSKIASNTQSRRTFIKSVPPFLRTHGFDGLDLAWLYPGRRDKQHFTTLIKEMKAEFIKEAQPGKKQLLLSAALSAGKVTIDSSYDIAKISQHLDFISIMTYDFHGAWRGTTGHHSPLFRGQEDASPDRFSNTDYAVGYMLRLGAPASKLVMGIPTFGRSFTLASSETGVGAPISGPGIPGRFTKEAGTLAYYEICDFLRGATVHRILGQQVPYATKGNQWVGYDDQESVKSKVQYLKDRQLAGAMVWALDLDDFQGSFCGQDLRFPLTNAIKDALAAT
Regenerating Gene IV (Homo sapiens), Q9BYZ8, sequence (Q9BYZ8 whole entry, looked up): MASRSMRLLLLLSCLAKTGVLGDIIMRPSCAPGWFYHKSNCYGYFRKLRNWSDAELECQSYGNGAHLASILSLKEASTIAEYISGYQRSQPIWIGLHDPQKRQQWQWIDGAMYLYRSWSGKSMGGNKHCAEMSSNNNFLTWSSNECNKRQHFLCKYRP
PILRa (Mus musculus), Q2YSF3, sequence (Q2YSF3 entry or part of it): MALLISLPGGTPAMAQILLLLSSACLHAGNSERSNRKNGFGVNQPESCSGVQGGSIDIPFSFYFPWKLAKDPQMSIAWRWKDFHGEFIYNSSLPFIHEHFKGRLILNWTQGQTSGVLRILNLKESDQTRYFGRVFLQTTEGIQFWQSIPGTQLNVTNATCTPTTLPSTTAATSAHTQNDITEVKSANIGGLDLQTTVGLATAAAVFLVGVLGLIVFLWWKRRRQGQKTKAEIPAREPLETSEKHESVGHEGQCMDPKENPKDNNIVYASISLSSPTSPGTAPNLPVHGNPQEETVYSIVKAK
6RG (Lolium perenne), sequence (chain, as listed by the source): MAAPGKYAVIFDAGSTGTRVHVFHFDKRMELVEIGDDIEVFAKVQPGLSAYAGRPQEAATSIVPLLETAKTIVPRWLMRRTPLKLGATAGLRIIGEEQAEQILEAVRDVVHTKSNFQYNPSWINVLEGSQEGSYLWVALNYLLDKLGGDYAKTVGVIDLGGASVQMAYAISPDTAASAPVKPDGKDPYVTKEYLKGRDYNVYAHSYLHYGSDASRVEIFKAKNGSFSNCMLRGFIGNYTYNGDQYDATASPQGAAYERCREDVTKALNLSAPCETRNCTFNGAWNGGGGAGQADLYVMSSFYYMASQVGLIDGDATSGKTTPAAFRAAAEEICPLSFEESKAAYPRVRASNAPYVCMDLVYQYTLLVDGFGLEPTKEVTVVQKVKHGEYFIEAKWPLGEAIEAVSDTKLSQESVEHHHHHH

| Substance | glycan array binding signal (z-score) |
| --- | --- |
| Regenerating Gene IV (Homo sapiens), Q9BYZ8 | 0.693 |
| HARE (Homo sapiens), Q8WWQ8 | -0.26 |
| PILRa (Mus musculus), Q2YSF3 | 2.04 |

Test system: Neu5Ac(a2-8)Neu5Ac
Assay: as above
Settings: glycan notation: IUPAC condensed, linker removed
Procedure, shortened: as §1

| Substance | glycan array binding signal (z-score) |
| --- | --- |
| CHI3L1 (Homo sapiens), P36222 | -0.091 |
| 6RG (Lolium perenne) | -0.273 |
| Siglec-8 (Homo sapiens), Q9NYZ4 | 0.014 |

Test system: Neu5Ac9Ac(a2-3)Gal(b1-3)GlcNAc
Assay: as above
Settings: glycan notation: IUPAC condensed, linker removed
Procedure, shortened: as §1

| Substance | glycan array binding signal (z-score) |
| --- | --- |
| CHI3L1 (Homo sapiens), P36222 | -0.07 |
| MpAFP RI GFP (Marinomonas primoryensis) | 0.228 |
| Siglec-8 (Homo sapiens), Q9NYZ4 | -0.078 |

— the supplement of paper PMC8728848
